Among all 330,000 compounds or so, about 4,100 (1.2%) were called active. The entries come from a sample that favours actives as a whole. A number with no mark means an inactive call. Rule as the data show it: active = inhibition above about 50%; inactive = the rest.

Sentrin-specific protease 8 (Homo sapiens), sequence (Q96LD8 whole entry, looked up): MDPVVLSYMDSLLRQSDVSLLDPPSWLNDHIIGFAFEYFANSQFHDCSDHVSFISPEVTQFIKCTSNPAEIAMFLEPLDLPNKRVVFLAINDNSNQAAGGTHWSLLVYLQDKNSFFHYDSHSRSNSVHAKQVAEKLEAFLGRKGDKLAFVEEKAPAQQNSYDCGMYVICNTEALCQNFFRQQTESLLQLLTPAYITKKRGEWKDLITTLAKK

The test addresses Sentrin-specific protease 8 (Homo sapiens) (UniProt Q96LD8). The test can be described thus: blockers of human SENP8 peptidase activity – biochemical, luminescence, primary screen (AID 2540). The settings on record: purified SENP8, Z-RLRGG-aminoluciferin cleavage, at 10 µM, stronger effect = higher value.
As for `CCOC(=O)c1cnc2sccn2c1=O`, the inhibition was -2.74%.
Then `CC(=O)N1CCC(C(=O)OCc2ccc(Cl)cc2)(c2ccccc2)CC1`, with -16%; and `CCCOc1ccc(C(=O)NCCc2ccccc2)cc1`, with 52% (active).
Regarding `O=C(Nc1ccccc1C(=O)O)c1ccc(N2C(=O)C3CC=CCC3C2=O)cc1` (centres undefined), the inhibition was 21.2%.
Then `CCC(C)c1ccc(NC(=S)N2CCCC2)cc1` (centres undefined), with -3.49%.
`Cc1ccc(NC(=O)CSCC(=O)Nc2sccc2C#N)cc1`: the inhibition was 10.4%.
Then `O=c1oc2ccccc2cc1-c1cn(-c2ccccc2)c(=S)[nH]1`, with -12.9%.
The result for `O=C(Nc1ccc(N2CCCC2=O)cc1)c1cncc(Br)c1` reads -0.181%; that for `CCCCNC(=O)c1ccccc1NC(=O)c1ccccc1N(C)S(C)(=O)=O`, -5.03%.
Then `O=C(COC(=O)c1ccc(S(=O)(=O)Nc2ccccc2)cc1)NCC1CCCO1` (centres undefined), with -2.95%; and `COc1ccc(C(=O)/C=C/Nc2ccccn2)cc1`, with 95.5% (active); and `COC(=O)c1ccc(/C=N/N2C(C)CCCC2C)cc1` (centres undefined), with -6.16%.
`Cc1cccc(NC(=O)c2ccc3ccccc3n2)n1`: the inhibition was 61.5% (active).
The result for `Cc1noc(C)c1/C=N/Nc1ccc2ccccc2n1` reads -8.03%.
Then `CC(=O)NCCC(=O)Nc1nc(-c2ccc3c(c2)OCCO3)cs1`, with -10.2%.
The result for `O=C(N/N=C/c1sc(N2CCCCC2)nc1-c1cccs1)c1cccnc1` reads -8.56%; that for `Cn1cnc(C(F)(F)F)c1-c1ccc([N+](=O)[O-])cc1`, 2.27%.
`COc1ccc(/C=C2/SC(=O)N(CCCCCC(=O)Nc3ccccc3C(=O)O)C2=S)cc1`: the inhibition was 50.3% (active).
The result for `Cc1[nH]n(C)c(=O)c1N=Nc1ccc(S(C)(=O)=O)cc1` reads -4.34%; that for `Cc1cc(C)cc(-c2nnc(SCC(=O)NC3CC3)o2)c1`, -2.18%; that for `COc1ccc(C(=O)Nc2ccc3c(c2)OCO3)cc1OC`, 77.5% (active).
As to `O=[N+]([O-])c1ccc2oc(-c3cccc(O)c3)nc2c1`, the inhibition is 84.7% (active).
The result for `Cc1csc(NC(=O)c2ccc(C)s2)n1` reads -2.73%; that for `FC(F)(F)c1ccnc(Oc2ccc(C3=NCCS3)cc2)c1`, 67.8% (active); that for `CCOC(=O)N1CCN(C(=O)Cn2cnc3ccccc3c2=O)CC1`, -8.63%.
`CC1(C)CC(=O)C(C=NCCN2CCN(C(=S)Nc3cccc(Cl)c3)CC2)=C(O)C1`: the inhibition is 0.407%.
In the case of `CCOc1ccc(C(=O)Nc2cccc(-c3ccc4nncn4n3)c2)cc1`, the inhibition was -9.4%.
The result for `CCOC(=O)c1sc(N(Cc2ccccc2)C(=O)CN2C(=O)CN(C)C2=O)nc1C` reads 5.69%; that for `Cc1ccccc1-n1nnc2c(=O)oc3ccccc3c21`, -6.33%.
The result for `Cc1nc2ccc(C(=O)N/N=C/c3ccc(O)cc3)cc2[nH]1` reads -3.65%; that for `COc1ccc(C(=O)Nc2ccc(F)cc2F)cc1`, 65.2% (active); that for `COC(=O)c1ccc(/C=C/c2c(-c3ccc(OC)cc3)sc3ccccc23)cc1`, -2.53%.
In the case of `O=C(Nc1cccc(Cl)c1)Nc1ccccc1NS(=O)(=O)c1cccs1`, the inhibition was 11.3%.
Then `O=C(COC(=O)c1ccncc1)c1ccccc1`, with -23.2%.
Then `Cc1nonc1C(=O)N/N=C/c1ccc(O)cc1`, with 97.5% (active); and `O=C(NC(Nc1nc2ccc([N+](=O)[O-])cc2s1)(C(F)(F)F)C(F)(F)F)c1ccccc1`, with -0.974%.
Then `COc1ccc(N2CCN(C(=O)CNS(=O)(=O)c3ccc(C)c(C)c3)CC2)cc1`, with -6.38%; and `Cc1ccccc1N1CC(c2nc3ccccc3[nH]2)CC1=O` (centres undefined), with 2.73%.
`O=C(COc1ccc2c(c1)CCC2)N1CCN(c2ccc(F)cc2)CC1`: the inhibition is -17.5%.
In the case of `Cc1ccc(-n2cc3ccc([N+](=O)[O-])cc3n2)cc1`, the inhibition is 68.6% (active).
Then `C=CCN(C(=O)Nc1ccc2c(c1)nc(C)n2C)c1ccccc1`, with 0.305%.
Then `COc1ccc2oc(-c3cccc(NC(=O)CSc4ccc(Cl)cc4)c3)nc2c1`, with -5.16%; and `N#Cc1cc([N+](=O)[O-])ccc1NC(=O)COC(=O)c1cnccn1`, with -2.92%.
`CCn1c(CC(=O)Nc2ccccc2)nnc1SCC(=O)N1CCOCC1`: the inhibition is 3.84%.
On to `S=c1[nH]nc(-c2cc(-c3ccsc3)n[nH]2)n1-c1ccccc1`, for which the inhibition was 2.29%.
Then `CCOCC(=O)Nc1ncc(S(=O)(=O)c2ccc([N+](=O)[O-])cc2)s1`, with 1.6%.
For the compound `Cn1cc(-c2ccccc2)cc(C#N)c1=O`, the inhibition is 3.36%.
The result for `COCC(C)n1c(C)cc(C(=O)COc2ccc(C)nc2[N+](=O)[O-])c1C` (centres undefined) reads 4.55%.
Then `Cc1ccc2nc(/C(C#N)=C\c3ccc(OC(=O)c4cccs4)cc3)[nH]c2c1`, with 3.01%; and `COc1ccc(Br)cc1C(=O)NC(=S)Nc1cc(-c2nc3ccccc3[nH]2)ccc1C`, with 3.06%; and `COc1ccc(C(=O)OCC(=O)c2ccc(C)c(S(=O)(=O)N3CCOCC3)c2)cc1OC`, with -6.51%.
In the case of `C[C@H](NC(=O)c1ccccc1Cl)C(=O)OCC(=O)N1CCN(c2ccccc2)CC1`, the inhibition was 2.29%.
The result for `Cc1cccc(NC(=O)c2cc(N3C(=O)CCC3=O)ccc2Cl)n1` reads -1.19%; that for `CN(CCOc1ccccc1)Cc1nc2cc(Cl)ccc2c(=O)[nH]1`, 0.32%; that for `COc1cccc(/C=C/C(=O)OCC(=O)N2CCN(c3ccccc3)CC2)c1`, -5.84%.
For the compound `CCCCCc1ccc(-c2cn(Cc3ccc4ccccc4c3)nn2)cc1`, the inhibition is -9.63%.
The result for `S=c1[nH]nc(-c2cc(-c3ccccc3)n[nH]2)n1/N=C/c1c2ccccc2cc2ccccc12` reads -9.93%.
For `O=C(OC1CCOC1=O)c1cccc(S(=O)(=O)Nc2ccc(F)cc2)c1` (centres undefined), the inhibition is 2.88%.
The result for `COc1cc(NC(=O)COC(=O)c2ccc([N+](=O)[O-])s2)cc(OC)c1OC` reads 63.8% (active).
Then `Fc1ccc2nc(Nc3nc4c(s3)CCCC4)sc2c1`, with 3.05%.
The result for `O=C(Cc1ccccc1)Nc1cccc(NC(=O)c2ccccc2)c1` reads -8.4%; that for `CN(C)c1cc(-c2ccc(F)cc2)oc(=O)c1Cl`, 2.47%.
As to `Clc1ccc2c(c1)C1=C(C(c3ccncc3)O2)C(c2ccc(Br)cc2)n2ncnc2N1` (centres undefined), the inhibition was -1.86%.
The result for `O=C(Nc1ccc(N2CCOCC2)cc1)c1ccc2c(c1)OCO2` reads 12.3%; that for `COc1ccc(-n2ncc3c(SCC(=O)NNC(C)=O)ncnc32)cc1`, 53.4% (active).
Then `O=C(COC(=O)c1c2c(nc3ccccc13)CCCC2)c1ccc(Br)s1`, with -1.41%; and `COc1ccc(-c2cc3ccc(OCc4nn[nH]n4)cc3oc2=O)cc1`, with 39.6%.
Then `COc1cc(/C=N/Nc2nc3ccccc3s2)ccc1O`, with 76% (active).
Take `Cc1ccsc1C(=O)OCC(=O)c1cc(C)n(CC2CCCO2)c1C` (centres undefined): the inhibition is 91.1% (active).

Source of the values: PubChem BioAssay AID2540 (Sanford-Burnham Center for Chemical Genomics, 2010).
